The whole screen tested about 29,000 compounds, of which fewer than 10 were called active. Only a sample is shown. Unmarked numbers belong to inactive results. No rule for the calls is given here.

This assay can be described thus: reversal of PD-1 mediated T-cell inhibition, primary screen, luminescence, primary human CD4 T cells, PD-L1 beads (AID 2316).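 Also: 0% = median vehicle wells and 100% = positive control.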 The note with it: CellTiter-Glo 96 h, active compounds read high.
`C[C@@H]1CCCCO[C@H](CN(C)Cc2ccncc2)[C@@H](C)CN([C@H](C)CO)C(=O)c2cc(NC(=O)CCCN(C)C)ccc2O1`: the activation is 0.961%.

Regarding `Cc1cc(C)c(C(=O)CSc2nc(C)cc(=O)[nH]2)c(C)c1`, the activation was 1.17%.

For the compound `CS(=O)(=O)N(CC(=O)N1CCOCC1)c1ccc2c3c(cccc13)CC2`, the activation was 0.857%.

For the compound `COc1cc(C2OC(c3cc(OC)c(OC)c(OC)c3)C(C)C2C)cc(OC)c1OC` (centres undefined), the activation is 0.69%.

On to `Cc1noc(C)c1NC(=O)N(C)C[C@H]1Oc2ccc(NS(=O)(=O)c3ccc(F)cc3)cc2C(=O)N([C@@H](C)CO)C[C@H]1C`, for which the activation is 2.2%.

For the compound `COc1ccc(NC(=O)N(C)C[C@H]2Oc3c(NC(=O)Nc4cccc5ccccc45)cccc3C(=O)N([C@@H](C)CO)C[C@H]2C)cc1`, the activation is 0.624%.

For the compound `CC(=O)Oc1ccc2occ(C(=O)c3cc4ccccc4o3)c2c1`, the activation is -0.284%.

For the compound `CS(=O)(=O)N(CC(=O)Nc1cc(C(F)(F)F)ccc1Cl)c1ccc(Br)cc1`, the activation is -0.295%.

On to `C[C@H]1CN([C@@H](C)CO)C(=O)c2cccc(NC(=O)C3CCOCC3)c2O[C@@H]1CN(C)C`, for which the activation was 0.0381%.

With `C[C@@H]1CN([C@@H](C)CO)C(=O)Cc2cc(NC(=O)CCCCCC(=O)Nc3ccccc3N)ccc2O[C@@H]1CN(C)C(=O)NC1CCCCC1`, the activation is 0.434%.

As for `C[C@@H]1CN([C@H](C)CO)C(=O)c2cc(NC(=O)Nc3ccc4c(c3)OCO4)ccc2O[C@H]1CN(C)C(=O)Nc1ccccc1`, the activation is 0.77%.

On to `Cn1nc(C(=O)O)c2ccccc2c1=O`, for which the activation is -0.137%.

Turning to `COc1ccc(S(=O)(=O)N(C)CC(=O)Nc2cccc(C(F)(F)F)c2)cc1OC`, the activation was -1.43%.

With `CCCCCC(O)c1cccc(OCc2ccc3ccccc3n2)c1` (centres undefined), the activation is 5.54%.

Turning to `C[C@H]1CN([C@@H](C)CO)C(=O)c2cccc(NC(=O)c3ccncc3)c2O[C@H]1CN(C)C`, the activation was 2.81%.

As to `O=C(O)C1CC=CCC1C(=O)Nc1ccc(C(=O)N2CCCCC2)c(Cl)c1` (centres undefined), the activation was 2.23%.

With `Cc1ccc(S(=O)(=O)N(C)C[C@@H]2Oc3c(NC(=O)C4CCCCC4)cccc3C(=O)N([C@H](C)CO)C[C@H]2C)cc1`, the activation is 1.48%.

On to `Cc1ccc(S(=O)(=O)Nc2ccc3c(c2)C(=O)N([C@H](C)CO)C[C@H](C)[C@@H](CN(C)S(=O)(=O)c2cccs2)O3)cc1`, for which the activation is -1.04%.

For the compound `CC(C)CSc1nnc(CSCc2nc(-c3ccc(Cl)cc3)cs2)n1C`, the activation is 1.7%.

In the case of `CS(=O)(=O)N(CC(=O)Nc1ccc(F)c(Cl)c1)C1CCCCC1`, the activation is 0.469%.

For `CC(C)NC(=O)N(C)C[C@@H]1Oc2ccc(NS(=O)(=O)c3ccccc3)cc2C(=O)N([C@@H](C)CO)C[C@H]1C`, the activation was 1.49%.

In the case of `C[C@H]1CN([C@@H](C)CO)C(=O)Cc2cc(NC(=O)CCCCCC(=O)Nc3ccccc3N)ccc2O[C@H]1CN(C)C(=O)Nc1ccc(F)cc1`, the activation was 0.894%.

As for `Cc1noc(C)c1S(=O)(=O)N(C)C[C@@H]1Oc2c(NS(=O)(=O)c3cn(C)cn3)cccc2C(=O)N([C@H](C)CO)C[C@@H]1C`, the activation is 1.65%.

Turning to `O=c1c2ccccc2nc(SCc2ccc(F)cc2)n1-c1ccccc1`, the activation is -10.1%.

Regarding `COC(=O)c1ccc(C(=O)OC)c(NC(=O)COc2ccc(C)cc2)c1`, the activation is -5.39%.

As to `O=C(Nc1ccc(C23CC4CC(CC(C4)C2)C3)cc1)c1cccs1`, the activation was 0.396%.

Take `C/C=C1\C2C=C(C)CC1(N)c1ccc(=O)[nH]c1C2` (centres undefined): the activation is 0.91%.

Consider `COc1cccc2cc(C(=O)Nc3sc4c(c3C(N)=O)CCCCC4)c(=O)oc12`, for which the activation is 3.77%.

As for `COc1ccc(S(=O)(=O)Nc2ccc3c(c2)C(=O)N([C@H](C)CO)C[C@@H](C)[C@H](CN(C)S(=O)(=O)c2ccc(C)cc2)O3)cc1`, the activation was 0.261%.

As to `COc1ccc(Oc2ccc(NC(=O)CCC(=O)O)cc2)cc1`, the activation is 0.302%.

For `C[C@@H]1CN([C@H](C)CO)C(=O)Cc2cc(NC(=O)Cc3ccccc3)ccc2O[C@@H]1CN(C)Cc1ccccc1`, the activation was 1.25%.

Take `O=C(CN1CCOCC1)Nc1sc2c(c1C(=O)Nc1ccc(Br)cc1)CCC2`: the activation is -2.1%.

With `C[C@@H]1CN([C@@H](C)CO)C(=O)c2cc(NS(=O)(=O)c3ccc(Cl)cc3)ccc2O[C@H]1CN(C)S(=O)(=O)c1cn(C)cn1`, the activation was -1.79%.

For the compound `COc1cc(C=Nc2ccc(Cl)cc2)ccc1OC(=O)/C=C/c1cccs1`, the activation is -0.177%.

With `CCO/C([O-])=N\c1c[n+](N2CCOCC2)no1`, the activation is 0.71%.

`C[C@@H]1CN([C@H](C)CO)C(=O)c2cc(NC(=O)Cc3ccccc3)ccc2O[C@@H]1CN(C)CC1CCCCC1`: the activation was -0.76%.

In the case of `C[C@@H]1CCCCO[C@@H](CN(C)C(=O)NC2CCCCC2)[C@@H](C)CN([C@H](C)CO)C(=O)c2cc(NC(=O)CCCCCC(=O)Nc3ccccc3N)ccc2O1`, the activation is 0.709%.

Regarding `Cc1ccc(-n2c(C)nc3sc4c(c3c2=O)CCC4)cc1`, the activation was -4.12%.

For the compound `CC(=O)c1cccc(NC(=O)CN(c2ccc(F)c(Cl)c2)S(C)(=O)=O)c1`, the activation is 2.89%.

As for `C[C@@H]1CN([C@H](C)CO)C(=O)Cc2cc(NC(=O)C3CCCCC3)ccc2O[C@@H]1CN(C)Cc1ccc(C(F)(F)F)cc1`, the activation was -3.12%.

Regarding `CC1=Nn2c(Cn3nnc4ccccc43)nnc2SC1`, the activation is 0.665%.

Regarding `CC(=O)c1cccc(NC(=O)CN(C2CCCCC2)S(=O)(=O)c2ccccc2)c1`, the activation was -2.41%.

`CC(C)NC(=O)Nc1ccc2c(c1)C(=O)N([C@@H](C)CO)C[C@H](C)[C@@H](CN(C)C)O2`: the activation was 0.0718%.

As for `CCCOC(=O)C1=C(C)N(CC)C(=O)NC1c1ccccc1Cl` (centres undefined), the activation is -0.396%.

The values are drawn from PubChem BioAssay AID2316 (Broad Institute, 2010).
